# Reference: PubChem BioAssay (NCATS)
# Where “and” joins values, the source holds several entries; their conditions need not be identical. Identical values can stand only once. Inconclusive results are not listed. Entries that show only a call come without a potency. Some compounds were tested as several samples or in several runs, with calls that do not always agree. Calls of active or inactive are those of the source. For most assays here, the call rests on the fitted dose curve; in most records, active means well fitted curve in the direction sought with a large enough effect; inconclusive means small, poorly fitted or top-dose-only effect, or another doubt; inactive means no such curve, though single readings can be large; an effect the other way counts as inactive or inconclusive.
# Columns and labels:
# [1] = Ebola virus entry cell assay, ratio channel
# [2] = Identifying Small Molecule Inhibitors of Pancreatic Cancer Stem Cells (Panc1, Spheroid) (AID 1259359); conditions: Panc1 spheroid cancer stem cell viability; series mostly up to 46.1 µM;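 further: compound exposure lasted 48 h before reading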
# Method in brief: (§1)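 Spheroids grown 14 days in stem cell media on hydrogel-coated nonadherent plates; 2D lines seeded directly. Compounds added after 4 h attachment, 48 h at 37C, 5% CO2; CellTiter-Glo luminescence normalized to DMSO (no inhibition) and no-cell wells (full inhibition).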
# [3] = Identifying Small Molecule Inhibitors of Pancreatic Cancer Stem Cells (SN12C, Spheroid) (AID 1259360); conditions: Potency: SN12C spheroid viability; series mostly up to 46.1 µM; further: potency means the concentration at half of the fitted maximal effect
# Method in brief: (§2)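 After a 4 h attachment period, compounds were pinned into wells and cultures held 48 h under standard incubator conditions. Viability was then measured as CellTiter-Glo luminescence following 10 min at room temperature.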
# [4] = P-glycoprotein substrates identified in KB-3-1 adenocarcinoma cell line, qHTS therapeutic library screen (AID 1346986); conditions: KB-3-1 parental cells viability, CellTiter-Glo, 72 h; series mostly up to 44.5 µM; further: nearly all actives have a fitted effect of over 60% in size
# Method in brief: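 Cells seeded 500/well in DMEM/10% FCS; compounds pinned in dose-response; 72 h incubation; CellTiter-Glo added, 5 min, luminescence. KB-8-5-11 run ±tariquidar to test reversal of P-gp resistance.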
# [5] = qHTS assay for measurement of the activity of small molecule inhibitors on Zika virus induced Caspase-3 activity in human iPSC derived neural progenitor cells (hNPCs) (AID 1224857); conditions: hNPCs ZIKV-induced caspase-3/7, Caspase-Glo luminescence, 6 h; series mostly up to 45.7 µM; further: nearly all actives have a fitted effect of over 65% in size; further: potency means the concentration at half of the fitted maximal effect
# Method in brief: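 hNPCs seeded 350 cells/well, cultured 16–20 h; compounds added 1 h before ZIKV (2 FFU/cell), 37 C 6 h. Caspase-Glo 3/7 luminescence after 30 min RT; % inhibition from induction scaled to uninfected (0%) and infected (100%) wells.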
# [6] = qHTS assay for measurement of the activity of small molecule inhibitors on Zika virus induced Caspase-3 activity in human astrocytoma cells (AID 1224859); conditions: SNB-19 ZIKV-induced caspase-3/7, luminescence, 6 h; series mostly up to 45.7 µM
# Method in brief: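 Luminescence read-out (Caspase-Glo 3/7, 30 min RT) of caspase activity in SNB-19 cells infected 6 h with ZIKV, 2 FFU/cell, after 1 h compound pretreatment; % inhibition from induction normalised to uninfected (0%) and infected (100%) wells.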
# [7] = qHTS assay to identify small molecule inhibitors of chordoma cells - UCH-1 (AID 1259355); conditions: UCH-1 chordoma viability, CellTiter-Glo, 48 h, combination; series mostly up to 46.1 µM; further: nearly all actives have a fitted effect of over 55% in size
# Method in brief: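 Seed 800 cells per well; incubate overnight at 37 C, 5% CO2. Add test compounds (15 concentrations), then the auranofin–topoisomerase-agent combination. Incubate 48hr, add CellTiter-Glo, wait 30min, read luminescence.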
# [8] = qHTS assay to identify small molecule inhibitors of chordoma cells - UCH-2 (AID 1259356); conditions: UCH-2 chordoma viability, CellTiter-Glo ATP luminescence, 48 h; series mostly up to 46.1 µM
# [9] = Immunotoxin (SS1P) sensitization/mitigation study. Vehicle arm (DMEM) (AID 1159513; call rule not given here; further: potency means the concentration at half of the fitted maximal effect); conditions: cell viability with vehicle (DMEM); series mostly up to 46.1 µM
# [10] = High-throughput drug toxicity screening in the BPDCN cell line Gen2.2 (AID 1224824; call rule not given here;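 further: cells exposed to compounds for 48 h before reading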); conditions: Gen2.2 BPDCN cells; at 45.8 µM (top of the series)
# Method in brief: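 Gen2.2 cells (500/well) in phenol red-free RPMI with 10% FBS were exposed to compounds for 48 h at 37 °C, 5% CO2. Viability was read by CellTiter-Glo luminescence and normalized to DMSO (100%) and 9.2 uM bortezomib (0%).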
# [11] = High-throughput drug toxicity screening in the BPDCN cell line Cal-1 (AID 1224825; call rule not given here); conditions: Cal-1 BPDCN cell viability, qHTS; at 45.8 µM (top of the series)
# Method in brief: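 500 Cal-1 cells/well, RPMI + glutamine + 10% FBS (phenol red-free); cpd added by pin tool; 48 h, 37C, 5% CO2; CTG 15 min RT, lumi read. Normalised: DMSO 100%, bortezomib 9.2 uM 0%.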
# [12] = qHTS Screen of the MIPE 4.0 Collection Against Ewings Sarcoma (TC71) (AID 1259253); conditions: TC71 Ewing sarcoma viability, CellTiter-Glo, 48 h; series mostly up to 45.8 µM; further: nearly all actives have a fitted effect of over 40% in size; further: potency means the concentration at half of the fitted maximal effect
# Method in brief: (§3)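 CellTiter-Glo luminescence after 48 h compound exposure (titration) gave viability; percent activity used DMSO-treated cells as no inhibition and medium-only wells as full inhibition. Cells grown in RPMI/5% FBS, dosed 4 h post-seeding.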
# [13] = Identifying Small Molecule Inhibitors of Pancreatic Cancer Stem Cells (A278, Adherent) (AID 1259361); conditions: series mostly up to 46.1 µM; further: nearly all actives have a fitted effect of over 35% in size
# Method in brief: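 Cytotoxicity read by CellTiter-Glo luminescence after 48 h compound exposure at 37C; percent activity scaled between DMSO-treated cells and cell-free wells. Spheroid formats used cells pre-formed 14 days in stem cell media on hydrogel.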
# [14] = Identifying Small Molecule Inhibitors of Pancreatic Cancer Stem Cells (Panc1, Adherent) (AID 1259362); conditions: Potency: viability; series mostly up to 46.1 µM; further: potency means the concentration at half of the fitted maximal effect;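 on viability, % of control: compound exposure lasted 48 h before the viability read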
# Method in brief: as §1
# [15] = P-glycoprotein substrates identified in KB-8-5-11 adenocarcinoma cell line, qHTS therapeutic library screen (AID 1346987); conditions: KB-8-5-11 (P-gp overexpressing) viability, CellTiter-Glo, 72 h; series mostly up to 44.5 µM; further: nearly all actives have a fitted effect of over 65% in size; further: potency means the concentration at half of the fitted maximal effect
# Method in brief: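 KB-8-5-11, a colchicine-selected P-gp-overexpressing KB-3-1 subline, was grown without colchicine for the assay. Cells were seeded at 500 cells/well, dosed in concentration-response and incubated 72 h at 37 degree C, 5% CO2. Viability was read by CellTiter-Glo luminescence.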
# [16] = qHTS Screen of the MIPE 4.0 Collection Against Ewings Sarcoma (TC32) (AID 1259256); conditions: TC32 Ewing sarcoma viability, CellTiter-Glo, 48 h; series mostly up to 45.8 µM; further: nearly all actives have a fitted effect of over 45% in size; further: potency means the concentration at half of the fitted maximal effect
# Method in brief: as §3
# [17] = Identifying Small Molecule Inhibitors of Pancreatic Cancer Stem Cells (A2780, Spheroid) (AID 1259357); conditions: Potency: A2780 spheroid viability; series mostly up to 46.1 µM;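 further: compound exposure lasted 48 h before the ATP luminescence read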
# Method in brief: as §2
# [18] = target: Atrial natriuretic peptide receptor 1 (Homo sapiens) (UniProt P16066); test: Natriuretic polypeptide receptor (hNpr1) antagonism - Pilot screen (AID 1347049; calls by dose curve;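 further: agonist-evoked cGMP luminescence read 20 min after hNppA addition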); conditions: hNpr1 cells, antagonist mode cGMP read-out; series mostly up to 57.5 µM
# Sequence of Atrial natriuretic peptide receptor 1 (Homo sapiens) (P16066 whole entry, looked up): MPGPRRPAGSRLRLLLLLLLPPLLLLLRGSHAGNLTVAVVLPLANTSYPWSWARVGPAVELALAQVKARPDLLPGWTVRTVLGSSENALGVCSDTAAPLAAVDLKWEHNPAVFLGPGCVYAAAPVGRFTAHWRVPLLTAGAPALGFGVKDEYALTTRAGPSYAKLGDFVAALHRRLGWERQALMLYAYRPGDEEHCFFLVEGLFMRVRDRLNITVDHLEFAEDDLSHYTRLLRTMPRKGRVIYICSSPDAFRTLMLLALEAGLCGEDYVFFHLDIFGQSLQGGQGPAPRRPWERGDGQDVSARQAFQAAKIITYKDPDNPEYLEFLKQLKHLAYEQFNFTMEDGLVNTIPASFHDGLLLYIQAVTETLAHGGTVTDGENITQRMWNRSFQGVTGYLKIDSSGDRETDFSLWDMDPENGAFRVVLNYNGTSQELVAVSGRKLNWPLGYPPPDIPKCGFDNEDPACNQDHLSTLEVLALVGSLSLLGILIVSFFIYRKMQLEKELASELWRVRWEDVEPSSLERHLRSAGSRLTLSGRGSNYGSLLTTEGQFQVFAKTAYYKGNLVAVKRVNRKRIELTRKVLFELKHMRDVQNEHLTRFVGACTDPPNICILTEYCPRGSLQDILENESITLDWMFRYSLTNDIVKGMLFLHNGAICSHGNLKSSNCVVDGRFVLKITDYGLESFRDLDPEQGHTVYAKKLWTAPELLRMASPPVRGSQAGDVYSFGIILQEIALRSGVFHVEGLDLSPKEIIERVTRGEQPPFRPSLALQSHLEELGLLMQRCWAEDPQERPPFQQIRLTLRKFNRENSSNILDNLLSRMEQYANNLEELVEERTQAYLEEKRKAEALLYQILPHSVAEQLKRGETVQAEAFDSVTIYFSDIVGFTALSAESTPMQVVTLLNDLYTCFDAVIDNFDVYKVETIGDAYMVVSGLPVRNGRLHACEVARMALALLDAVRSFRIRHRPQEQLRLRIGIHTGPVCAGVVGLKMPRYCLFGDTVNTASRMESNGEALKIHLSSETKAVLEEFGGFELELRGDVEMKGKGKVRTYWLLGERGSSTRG
# Method in brief: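 Readout is cGMP-driven firefly luciferase luminescence in HEK293 cells carrying hNpr1 and a PDE5-domain GloSensor, read before and 20 min after 0.1 nM hNppA stimulation. Cells had 2% substrate reagent for 2 h and test compound for 30 min.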
# [19] = Immunotoxin (HA22) sensitization/mitigation study. Vehicle arm (PBS) (AID 1159510; call rule not given here; further: potency means the concentration at half of the fitted maximal effect); conditions: cancer cells viability with PBS vehicle (HA22 study); series mostly up to 46.1 µM
smiles,measurement,setting,value
COc1ccc(OC)c(C(O)CNC(=O)CN)c1 (centres undefined),outcome,[1],inactive
COC(c1ccccc1)(c1ccccc1)[C@H](Oc1nc(C)cc(C)n1)C(=O)O,outcome,[1],inactive
COc1ccc(Cl)cc1C(=O)NCCc1ccc(S(=O)(=O)NC(=O)NC2CCCCC2)cc1,outcome,[1],inactive
CC(C)NCC(O)COc1cccc2[nH]ccc12 (centres undefined),outcome,[1],inactive
CCCCc1oc2ccc(NS(C)(=O)=O)cc2c1C(=O)c1ccc(OCCCN(CCCC)CCCC)cc1,AC50,[1],3.16 µM (active)
Cc1ccnc2c1NC(=O)c1cccnc1N2C1CC1,outcome,[1],inactive
CNCCCN1c2ccccc2CCc2ccccc21,AC50,[1],15.8 µM (active)
COc1c(C)c2c(c(O)c1C/C=C(\C)CCC(=O)O)C(=O)OC2,outcome,[1],inactive
CC(C)C(=O)Nc1ccc([N+](=O)[O-])c(C(F)(F)F)c1,outcome,[1],inactive
C[C@@H](c1ncncc1F)C(O)(Cn1cncn1)c1ccc(F)cc1F (some centres undefined),outcome,[1],inactive
CCCNCC(O)COc1ccccc1C(=O)CCc1ccccc1 (centres undefined),AC50,[1],8.91 µM (active)
N[C@@H]1CONC1=O,outcome,[1],inactive
C[C@H]1c2cccc(O)c2C(O)=C2C(=O)[C@]3(O)C(O)=C(C(N)=O)C(=O)[C@@H](N(C)C)[C@@H]3[C@@H](O)[C@@H]21,outcome,[1],inactive
COc1c(C)c2c(c(O)c1C/C=C(\C)CCC(=O)OCCN1CCOCC1)C(=O)OC2,AC50,[1],3.98 µM (active)
CN(C)CCC=C1c2ccccc2C=Cc2ccccc21,AC50,[1],12.6 µM (active)
Cc1cc2c(s1)Nc1ccccc1N=C2N1CCN(C)CC1,outcome,[1],inactive
COC(=O)C(c1ccccc1Cl)N1CCc2sccc2C1 (centres undefined),outcome,[1],inactive
O[C@@H](CNC[C@H](O)[C@H]1CCc2cc(F)ccc2O1)[C@@H]1CCc2cc(F)ccc2O1,AC50,[1],5.01 µM (active)
COC(=O)C1=C(C)NC(C)=C(C(=O)OCC(C)C)C1c1ccccc1[N+](=O)[O-] (centres undefined),outcome,[1],inactive
CCC[C@H](N[C@@H](C)C(=O)N1[C@H](C(=O)O)C[C@@H]2CCCC[C@@H]21)C(=O)OCC,outcome,[1],inactive
COc1ccccc1OCCNCC(O)COc1cccc2[nH]c3ccccc3c12 (centres undefined),AC50,[1],10 µM (active)
Cn1c(CCCC(=O)O)nc2cc(N(CCCl)CCCl)ccc21,outcome,[2],inactive
same,Potency,[3],inactive
CN(C)CCN(C)CCc1ccc(Cl)c(Cl)c1,Potency,[3],18.7 µM (active)
CCCC(C)(COC(N)=O)COC(=O)NC(C)C (centres undefined),Potency,[4],inactive
Clc1ccc(COC(Cn2ccnc2)c2ccc(Cl)cc2Cl)cc1 (centres undefined),Potency,[5],inactive
same,outcome,[6],inactive
same,Potency,[7],inactive
same,Potency,[8],inactive
Cc1cccc(C)c1NC1=NCCCS1,Potency,[5],inactive
same,outcome,[6],inactive
same,Potency,[7],inactive
same,Potency,[8],inactive
COC1(CS(=O)c2ccccc2)CCN(CCc2c[nH]c3ccc(F)cc23)CC1 (centres undefined),Potency,[9],inactive
same,"cell viability, % of control (lower = more cytotoxic)",[10],66.1%
same,viability (% of control),[11],80.6%
same,Potency,[5],20.9 µM (active)
same,outcome,[6],inactive
same,Potency,[12],5.9 µM (active)
same,IC50 (viability decrease),[13],inactive
same,Potency,[14],inactive
same,Potency,[15],inactive
CNC(=O)N1N=C(c2ccc(N)cc2)c2cc3c(cc2CC1C)OCO3 (centres undefined),Potency,[9],5.26 µM (active)
same,"cell viability, % of control (lower = more cytotoxic)",[10],24.2%
same,viability (% of control),[11],9.51%
same,Potency,[5],inactive
same,outcome,[6],inactive
same,Potency,[16],11.8 µM (active)
same,Potency,[17],inactive
same,Potency,[3],inactive
same,IC50 (viability decrease),[13],7.43 µM (active)
Cc1cccc(C)c1NC(=O)CN1CCCC1=O,"cell viability, % of control (lower = more cytotoxic)",[10],116%
same,viability (% of control),[11],110%
same,Potency,[5],inactive
same,outcome,[6],inactive
same,Potency,[12],inactive
same,Potency,[18],inactive
COC[C@@H](NC(C)=O)C(=O)NCc1ccccc1,"cell viability, % of control (lower = more cytotoxic)",[10],142%
same,viability (% of control),[11],115%
same,Potency,[5],inactive
same,outcome,[6],inactive
same,Potency,[12],inactive
same,Potency,[16],inactive
CC(C)(N)Cc1ccc(Cl)cc1,Potency,[5],inactive
same,outcome,[6],inactive
same,Potency,[7],inactive
same,Potency,[8],inactive
O=C(O)c1ccc2[nH]cc(CCCCN3CC=C(c4ccccc4)CC3)c2c1,Potency,[5],inactive
same,outcome,[6],inactive
same,Potency,[7],inactive
same,Potency,[8],inactive
COC[C@H]1OC(=O)c2coc3c2[C@@]1(C)C1=C(C3=O)C2CCC(=O)[C@@]2(C)C[C@H]1OC(C)=O (some centres undefined),Potency,[19],5.9 µM (active)
same,Potency,[9],16.6 µM (active)
same,Potency,[5],inactive
same,outcome,[6],inactive
same,Potency,[3],18.7 µM (active)
same,IC50 (viability decrease),[13],23.5 µM (active)
same,Potency,[14],296 nM (active)
same,Potency,[4],inactive
same,Potency,[18],inactive
CN(C)CCc1ccc(O)cc1,"cell viability, % of control (lower = more cytotoxic)",[10],191%
same,viability (% of control),[11],108%
same,Potency,[5],inactive
same,outcome,[6],inactive
same,Potency,[16],inactive
same,Potency,[7],inactive
same,Potency,[8],inactive
same,Potency,[15],inactive
COc1ccc(C(=O)c2c(C)n(CCN3CCOCC3)c3ccccc23)cc1,Potency,[19],20.9 µM (active)
same,"cell viability, % of control (lower = more cytotoxic)",[10],100%
same,viability (% of control),[11],101%
same,Potency,[5],inactive
same,outcome,[6],inactive
same,Potency,[12],inactive
same,Potency,[16],inactive
same,Potency,[7],inactive
same,Potency,[8],inactive
same,Potency,[17],inactive
same,Potency,[15],inactive and 5.8 µM (active)
CNCC(O)c1ccc(O)cc1 (centres undefined),"cell viability, % of control (lower = more cytotoxic)",[10],145%
same,viability (% of control),[11],114%
same,Potency,[5],inactive
same,outcome,[6],inactive
same,Potency,[12],inactive
same,Potency,[16],inactive
same,Potency,[7],inactive
same,Potency,[8],inactive
same,Potency,[4],inactive
same,Potency,[18],inactive
